CYP2C19 inh – blockers of cytochrome P450 2C19 activity – biochemical, luminescence, ADME assay, primary screen. 96,000 tested, 21% active. P33261. inhibition, % at 5 µM. CYP2C19 Supersomes, luciferin-H EGE luminescence, 30 min;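 active means CYP2C19 inhibition above a set limit at 5 µM in the primary screen, cut at about 50% in these data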;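 further: plate controls were negative control wells for no effect and 2.5 mM tranylcypromine positive control for full effect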
Target sequence (P33261 whole entry, looked up): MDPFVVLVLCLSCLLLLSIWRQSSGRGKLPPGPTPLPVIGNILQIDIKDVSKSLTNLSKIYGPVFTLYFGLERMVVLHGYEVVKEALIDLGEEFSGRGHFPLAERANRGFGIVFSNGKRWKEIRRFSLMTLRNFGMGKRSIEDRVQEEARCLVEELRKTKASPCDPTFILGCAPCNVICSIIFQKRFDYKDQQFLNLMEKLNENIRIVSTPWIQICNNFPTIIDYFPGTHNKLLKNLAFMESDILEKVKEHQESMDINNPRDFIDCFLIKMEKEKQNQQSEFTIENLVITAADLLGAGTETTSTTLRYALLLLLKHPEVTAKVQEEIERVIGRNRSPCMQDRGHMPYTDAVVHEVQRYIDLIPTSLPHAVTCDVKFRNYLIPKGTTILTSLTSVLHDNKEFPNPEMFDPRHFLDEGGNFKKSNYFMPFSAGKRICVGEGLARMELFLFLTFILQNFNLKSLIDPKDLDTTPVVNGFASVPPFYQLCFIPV
PostGolgi yeast – phenotypic screen on post-Golgi transport, primary screen | post-Golgi transport phenotypic cell assay | inhibition, % at 10 µM | 98,000 tested, 0.9% active | AID 739, 2007;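 further: yeast cells grown in 1536-well plates; yeast grown about 18 h at 30C before absorbance read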
CYP2C9 activ – human CYP2C9 activators, primary screen, biochemical, luminescence | Cytochrome P450 2C9 (Homo sapiens), P11712 | recombinant CYP2C9, luciferin-H conversion; active compounds read high; factor 1 = untreated enzyme, 0 = blocked | activation factor at 5 µM | 96,000 tested, 1.4% active | AID 1024, 2008;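 active means activation factor of 2 or more for CYP2C9 at a 5 µM dose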;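 further: 0 = sulfaphenazole-blocked wells and 1 = vehicle-only wells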
CYP2C9 inh – blockers of cytochrome P450 2C9 activity – biochemical, luminescence, ADME assay, primary screen. inhibition, % at 5 µM. P11712. 96,000 tested, 20% active. CYP2C9 Supersomes, luciferin-H conversion;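 active means blocking of liver enzyme CYP2C9 beyond about 50% at 5 µM, limit read from the data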
PostGolgi ctrl – growth inhibition of yeast control strain, primary screen, counter-screen for post-Golgi transport modulator project | efflux-deficient yeast background strain, growth absorbance A615, 16 h | 98,000 tested, 5% active | AID 738, 2007 | inhibition, % at 10 µM
CYP2C19 act – human CYP2C19 activators, primary screen, biochemical, luminescence; Cytochrome P450 2C19 (Homo sapiens), P33261; recombinant CYP2C19, luciferin-H EGE luminescence; active compounds read high; 0 = fully inhibited enzyme, 1 = untreated enzyme; activation factor at 5 µM; 96,000 tested, under 10 active;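 active means activation factor of at least 2 at 5 µM in the primary screen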;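 further: 0 = wells with 2.5 mM tranylcypromine and 1 = vehicle-only wells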
Active calls of the source: *; nt = not tested or not shown. The list is not random: actives were taken first. Their share in the collection is about 32%. Unless noted, no stated cut-off is given here; in the data, active means inhibition above about 30%; inactive means the rest.

SMILES	CYP2C19 inh	PostGolgi yeast	CYP2C9 activ	CYP2C9 inh	PostGolgi ctrl	CYP2C19 act
CC(=O)NC1C(=O)N=C(SCC(=O)NC2CCCCC2)NC1=O (stereo unspecified)	0	4	1	0	1	1
COc1cccc(NC(=O)CN2CCN(S(=O)(=O)c3ccc(C(C)C)cc3)CC2)c1	87*	-10	0.7	31	18	0.1
O=C(NC1CCCc2ccccc21)C1CCN(C(=O)c2sccc2-n2cccc2)CC1 (stereo unspecified)	15	-10	0.6	39	12	0.8
CCc1nnc(NC(=O)CSc2nnc(-c3cccnc3)n2CC)s1	-2	-6	0.8	19	30	1
Cc1cc(NC(=O)CCSc2nc(-c3ccco3)cc(C(F)(F)F)n2)no1	0	-3	1.3	-26	7	1
CC(Nc1ccc(Br)cn1)c1cc(Cl)ccc1O (stereo unspecified)	82*	-3	0.1	86*	31*	0.2
Cc1cn(S(=O)(=O)c2ccc(Br)cc2)cn1	24	-7	0.9	11	7	0.8
COC(=O)c1ccc(C)c(NS(=O)(=O)c2ccc(OC)cc2)c1	100*	-9	0.3	70*	12	0
COc1cc(OC)c(CN2CCCCCCC2)cc1Br	37	1	1	0	-4	0.6
CC(=O)c1ccc(OCC(O)CN2C(C)(C)CC(O)CC2(C)C)cc1 (stereo unspecified)	12	6	0.6	38	1	0.9
CC(=O)c1n[nH]nc1NC(=O)c1ccccc1	5	-3	1	3	10	1
Cc1ccc(C2C(C#N)=C(N)N(c3ncn[nH]3)C3=C2C(=O)CC(C)(C)C3)cc1 (stereo unspecified)	28	11	0.4	65*	2	0.7
COc1ccc2c(c1)OCC1=C2CCC2(C)C(=O)CC=C12 (stereo unspecified)	42	0	0.4	64*	4	0.6
COc1ccc(N2C(C(C)=O)=NN(c3ccccc3)C2c2cccs2)cc1 (stereo unspecified)	43	19	0.4	56*	19	0.6
CN(C1CCCCC1)S(=O)(=O)c1ccc(NC(=O)c2ccco2)cc1	24	9	0.6	44	23	0.8
O=C(CSc1ncc(-c2ccccc2)[nH]1)Nc1ccccc1	75*	-10	0.4	56*	20	0.2
COc1cccc(C(=O)CN2C3=NCCCN3c3ccccc32)c1	10	8	1	1	-1	0.9
Clc1ccc2[nH]cc(-c3nnnn3-c3ccccc3)c2c1	37	17	0.7	34	17	0.6
COc1ccc(S(=O)(=O)N2CCC(C)CC2)cc1Br	71*	-4	2.9*	-194	17	0.3
CCOC(=O)N1CCN(C(=O)CCCn2c(=O)[nH]c3ccccc3c2=O)CC1	-1	6	0.9	6	0	1
COc1ccc(N2CCN(C(=O)CCn3nnc4ccccc43)CC2)cc1	21	7	1	4	18	0.8
O=c1ccn(-c2cccc(C(F)(F)F)c2)nc1-c1ccn(-c2ccccc2)n1	36	11	0.2	80*	18	0.6
CCCc1cc(=O)[nH]c(SCc2ccccc2Cl)n1	50*	4	0.3	72*	45*	0.5
O=S(=O)(CCSc1nc2ccccc2s1)c1nc2ccccc2s1	24	8	0.3	74*	90*	0.8
NCCN1CCN(CCN)CC1	-15	-2	0.9	7	3	1.1
CCSc1nnc(NC(=O)c2ccc(Br)s2)s1	0	-9	0.4	57*	7	1
Cc1ccc(Nc2nc(-c3c(C)nc4ncccn34)cs2)cc1	19	-12	2*	-103	20	0.8
Cc1ccc(C(=O)NCc2cccs2)cc1S(=O)(=O)N1CCCCC1	38	1	0.4	56*	9	0.6
CCN(CC)S(=O)(=O)c1ccc2c(c1)nc(SC(C)C(N)=O)n2-c1ccc(OC)cc1 (stereo unspecified)	62*	-16	0.1	91*	26	0.4
CCO/C=C/C(O)(CNC(=O)COc1ccccc1F)C(F)(F)F (stereo unspecified)	85*	-3	0.7	26	-1	0.2

Source: PubChem (several laboratories)
